# Rows were chosen to be rich in hits. Some 13% of all compounds tested hit in one or more screens of this group.
# CHX counter – affects cycloheximide protein synthesis inhibition readout, counter-screen; cell reporter, cycloheximide protein synthesis inhibition counterscreen; 12% of 300,000 active; max response, %; in the data active = max response mostly above about 13%, no sharp cut-off; inactive = mostly below about 14%; note: read at 38.3 µM for the half of the compounds with a filed dose
# Marburg entry inh – blocks Marburg virus binding to or entry into cells; 1.8% of 300,000 active; AID 540276; Marburg virus pseudotyped entry inhibition, cell reporter; Potency, µM (doses to about 37.8 µM), most hits filed as inhibitors; calls by dose curve; tested in HEK293 cells
# Lassa entry inh – Lassa virus entry inhibition. Lassa virus pseudotype entry inhibition, cell reporter. Potency, µM (titrated, usually from 37.9 µM), actives largely listed as inhibitors. 1.2% of 300,000 active; calls by dose curve; tested in HEK293 cells; note: nearly all actives have a fitted effect of over 50% in size
# FMDV antiviral – blocks foot and mouth disease virus; FMDV antiviral cell-based qHTS; 1.2% of 410,000 active; Potency, µM (doses to about 57.9 µM), usual class: inhibitors; AID 1159524; calls by dose curve; tested in HEK293T cells; note: read-out not given here; nearly all actives have a fitted effect of over 45% in size
# HCV inh – blocks hepatitis C virus; 3.4% of 340,000 active; Potency, µM (doses to about 41.8 µM), most hits filed as inhibitors; AID 651820; Huh7.5.1 HCVcc-Cre infection, luciferase reporter, 44 h; active = well fitted inhibition curve with a large enough effect; inconclusive = small, poorly fitted or top-dose-only effect, or another doubt; inactive = no such curve, though single readings can be large or run the other way
#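 Cells seeded at 1,000/well and cultured 4 h, then compounds added followed by HCVcc-Cre virus (~0.5 moi). After 44 h further culture, luciferase substrate was added, plates held 15 min at room temperature, and luminescence read for 15 sec.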
# Shiga toxin inh – inhibitors of Shiga toxin in Vero cells; AID 2315; Vero cells, Shiga toxin protein synthesis inhibition reporter; inhibition, % at 38.7 µM; 9.2% of 290,000 active; in the data active = inhibition mostly above about 28%, no sharp cut-off; inactive = mostly below about 43%
# Hits are given with their value; - = inactive; ? = inconclusive; . = no result shown; + = active, no number.
SMILES,CHX counter,Marburg entry inh,Lassa entry inh,FMDV antiviral,HCV inh,Shiga toxin inh
COc1ccccc1NC(=O)c1cc(C(=O)Nc2ccccc2OC)cc([N+](=O)[O-])c1,-,.,.,-,-,-
Cc1ccc(Cl)cc1NC(=O)c1sc2nc(-c3ccccc3)cn2c1C,.,.,-,-,.,.
O=C(c1cc2cc(Br)ccc2oc1=O)N1CCCC1,-,-,-,-,-,-
c1ccc(Cn2ncc3c(NCc4ccco4)ncnc32)cc1,-,?,?,.,-,-
COc1ccccc1N(C)S(=O)(=O)c1ccc(C(=O)NCC(C)C)cc1,-,-,?,-,-,-
CCCc1nn(C)c(C(=O)Nc2ccc(Cl)cc2)c1Cl,24.9,-,?,-,-,-
O=C(c1cccc(Br)c1)N1CCCC1,-,-,-,-,-,-
O=c1ccc(-c2ccccc2)n[nH]1,-,-,-,.,-,-
CC1CCC(=O)N(CCOc2ccccc2)CC1 (stereo unspecified),38.5,.,.,-,-,57.7
c1ccc(Nc2nc(NCC3CCCO3)c3ccccc3n2)cc1 (stereo unspecified),-,?,?,28µM,7.1µM,-
CCOC(=O)N1CCN(Cc2cc(=O)oc3ccc4ccccc4c23)CC1,-,-,-,20µM,-,-
C=C(C)C(=O)Oc1ccc(N=Nc2ccc(C)cc2)ccc1=O,.,?,?,?,11.2µM,.
CN(C)/C=C/c1oc2ccc(O)cc2c1[N+](=O)[O-],-,-,-,-,-,146.3
Cc1noc(C)c1CSc1nnc(-c2ccccc2F)n1CCc1ccccc1,-,?,-,-,?,-
CSCCC(NS(=O)(=O)c1ccc(C)cc1)C(=O)N1CCN(C(c2ccccc2)c2ccccc2)CC1 (stereo unspecified),.,?,3.5µM,-,?,.
O=C(Nc1ccc2c(c1)C(=O)OC2)c1ccc(Cl)cc1Cl,-,-,-,-,-,-
Cn1nnc(NC(=O)c2ccc(C(C)(C)C)cc2)n1,46.0,-,-,-,-,45.1
Cc1c(C(=O)NCc2ccc3c(c2)OCO3)oc2ccc(S(=O)(=O)N3CCC(C)CC3)cc12,-,?,?,?,?,-
NCCNS(=O)(=O)c1ccc(Cl)c2ccncc12,-,.,.,.,.,-
Cc1ccccc1C(=O)Nc1cccc(-c2cn3ccccc3n2)c1,21,?,?,?,14µM,-
O=C1CCCc2nc(N3CCc4ccccc43)ncc21,37.5,?,?,-,-,93.9
C/C(CC(=O)Nc1cc(C)ccn1)=N\NC(=O)c1ccc(C)cc1,29,-,-,-,-,53
O=C(CSc1nc2ccccc2c(=O)n1-c1ccc(F)cc1)Nc1ccc(C(=O)O)cc1,-,-,-,-,-,-
COc1ccc(-c2cc3nc(C)cc(N)n3n2)cc1,15,?,?,-,-,-
CC(C)c1ccc(NC(=S)N2CCCC(c3ccc(F)cc3)=N2)cc1,-,2.5µM,-,-,-,-
SMILES,CHX counter,Marburg entry inh,Lassa entry inh,FMDV antiviral,HCV inh,Shiga toxin inh
Nc1[nH]c(N=NC(=O)c2ccc(F)cc2)c2ccccc12,90.9,?,-,-,-,121.1
CC1CN=C(N(C(=S)Nc2ccccc2)c2cccc(C(F)(F)F)c2)S1 (stereo unspecified),14,?,-,-,-,-
Cc1cc(C)c(NC(=O)C2C3/C=C\CCCCC32)c(C)c1 (stereo unspecified),-,?,-,-,-,-
CC(=O)c1ccc([C@@H]2C[C@]34CN(Cc5cccc(C(F)(F)F)c5)S(=O)(=O)[C@H]3C[C@H]2O4)cc1,-,.,.,?,-,-
CCOc1ccc(C2=Nn3c(nnc3-c3ccccc3OC)SC2)cc1,-,0.29µM,0.023µM,-,?,-
CC1N(C)c2cc(NC(=O)c3ccco3)c(P(=O)(Nc3ccc([N+](=O)[O-])cc3)N3CCOCC3)cc2C1(C)C (stereo unspecified),-,?,?,-,8.9µM,56
Cn1c(C(=O)OCC(=O)NCC2CCCO2)cc2sccc21 (stereo unspecified),-,-,-,.,-,-
O=C(Nc1ccc(NC(=O)c2cccs2)cn1)c1ccccc1,59.7,.,.,-,-,87.1
COc1cc(NC(=O)c2cc3c(C)nc4ccccc4c3o2)cc(OC)c1OC,-,-,.,-,?,-
COc1cccc(Nc2ncnc3sc(C)cc23)c1,41,.,.,-,-,75
Nc1c(C(=O)O)ccc2c1C(=O)c1ccccc1C2=O,-,-,-,-,-,-
CCOc1cccc(/C=N/NC(=O)c2cc(-c3cccn3C)n[nH]2)c1O,-,?,22µM,-,11µM,-
Oc1cc2c(cc1O)[C@H]1c3ccccc3CN[C@H]1CC2,.,16µM,.,-,.,.
COC(=O)Nc1ccc(C)c(NC(=O)OC)c1,-,-,-,-,-,-
Cc1ccc(C)c(N2CCN(c3ncccc3[N+](=O)[O-])CC2)c1,-,2.5µM,?,-,11µM,-
O=C(Nc1nnc(-c2ccc3c(c2)CCCC3)o1)c1c(F)cccc1F,-,-,-,-,-,76.0
Cc1nc2cc(C(=O)O)ccc2s1,44.4,?,?,-,-,132.7
O=C(COc1ccccc1Cl)NCc1ccncc1,32,-,-,-,-,-
CCOc1ccc(CC2c3cc(OCC)c(OCC)cc3CCN2C(=O)c2cc(OC)c(OC)c(OC)c2)cc1OCC (stereo unspecified),-,?,2.06µM,?,?,-
CN(C)/C=C(\C#N)C(=O)Nc1ccc(F)c(Cl)c1,24.0,.,.,-,-,52.2
O=C1C(Cl)=CC(=Nc2ccc(O)cc2)C=C1Cl,-,.,.,-,-,-
CCCNC(=O)C1CC2Cn3c(nc4ccccc43)C2N1C (stereo unspecified),.,.,.,-,-,.
Cc1ccc(C(=O)Nc2onc3c2CCCC3)cc1,.,?,?,8.9µM,.,.
Cn1c(=O)c2c(nc(Oc3cccc(O)c3)n2C)n(C)c1=O,-,-,-,-,-,-
COc1ccc(CCc2ccnc3ccccc23)cc1,.,?,-,-,-,.
SMILES,CHX counter,Marburg entry inh,Lassa entry inh,FMDV antiviral,HCV inh,Shiga toxin inh
CCOc1ccc(Nc2nc(NCC3CCCO3)c3ccccc3n2)cc1 (stereo unspecified),-,?,?,25µM,?,-
Cc1[nH]c(C)c2c(=O)[nH]ncc12,-,-,-,-,-,-
COc1ccc(NC(=O)CSC2=Nc3ccccc3C3=NC(CC(=O)NCc4ccco4)C(=O)N23)cc1 (stereo unspecified),.,.,-,-,.,.
O=C(c1cccs1)N1CCCc2cc(NS(=O)(=O)c3ccc(F)cc3F)ccc21,.,.,-,-,.,.
COc1ccc(C(=O)Nc2ccc(Nc3ccccc3)cc2)cc1Br,.,-,-,?,8.9µM,.
CC(=O)N1CCN(C(=O)c2cc(C)nc3ccccc23)CC1,-,.,.,-,-,-
Cn1c(-c2ccc(-c3ccccc3)cc2)c[nH]c1=S,30.9,?,?,-,5.01µM,68.8
COc1ccc(-c2cc(C(F)(F)F)nc(S(=O)(=O)CCCC(=O)Nc3cccnc3Cl)n2)cc1OC,19,?,?,?,?,-
O=C1C2C3C=CC(CC3)C2C(=O)N1/N=C/c1c(O)ccc2ccccc12 (stereo unspecified),-,.,.,-,-,-
COc1ccc(-c2noc(CCC(=O)NCCCN3CCN(c4ccc(F)cc4)CC3)n2)cc1,-,.,.,?,22µM,-
Cc1cc2c(cc(C(=O)OCC(=O)NC3CCCCC3)n2C)o1,.,-,-,-,?,.
CC(=O)c1ccc(N2CCC(c3cc(-c4ccc(Cl)cc4Cl)n[nH]3)CC2)c([N+](=O)[O-])c1,-,?,?,20µM,11µM,-

# Screening results: PubChem, National Center for Advancing Translational Sciences (NCATS)
